Here are results for 32 compounds from PubChem BioAssay AID489043 (National Center for Advancing Translational Sciences (NCATS), 2010).

Records with an inconclusive call do not appear. A call without a number means that no potency is given here. Active and inactive are the calls of the source. Calls come from the whole dose curve; as a rule, active = well fitted activation curve with a large enough effect; inconclusive = small, poorly fitted or top-dose-only effect; inactive = flat fitted curve, though single readings scatter.
Potency is the fitted concentration of half-maximal effect.

Chain of Relaxin receptor 2 (Homo sapiens) (Q8WXD0 whole entry, looked up): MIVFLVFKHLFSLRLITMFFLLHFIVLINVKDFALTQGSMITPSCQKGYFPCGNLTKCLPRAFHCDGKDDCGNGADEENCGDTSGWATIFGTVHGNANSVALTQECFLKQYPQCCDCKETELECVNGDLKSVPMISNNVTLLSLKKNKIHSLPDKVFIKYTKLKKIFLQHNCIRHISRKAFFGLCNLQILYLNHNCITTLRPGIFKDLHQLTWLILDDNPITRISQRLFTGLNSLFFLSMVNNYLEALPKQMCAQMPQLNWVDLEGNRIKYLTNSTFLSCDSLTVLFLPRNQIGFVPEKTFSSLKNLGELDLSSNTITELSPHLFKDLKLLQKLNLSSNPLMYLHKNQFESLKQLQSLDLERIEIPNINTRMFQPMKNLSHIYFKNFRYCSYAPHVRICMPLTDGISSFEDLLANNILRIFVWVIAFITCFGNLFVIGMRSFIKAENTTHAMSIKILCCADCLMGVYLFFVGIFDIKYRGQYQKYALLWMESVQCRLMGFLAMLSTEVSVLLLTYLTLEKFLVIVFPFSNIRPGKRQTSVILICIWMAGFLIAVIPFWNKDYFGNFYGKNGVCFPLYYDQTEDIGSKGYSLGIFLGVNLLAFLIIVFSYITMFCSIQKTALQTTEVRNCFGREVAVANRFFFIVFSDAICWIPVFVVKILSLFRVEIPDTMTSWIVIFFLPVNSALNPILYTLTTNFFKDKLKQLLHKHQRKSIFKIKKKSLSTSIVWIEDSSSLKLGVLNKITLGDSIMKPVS

The target of this assay is Relaxin receptor 2 (Homo sapiens) (UniProt Q8WXD0). In words: qHTS Assay for Agonists of the Relaxin Receptor RXFP1: RXFP2 Hit Validation. Note: nearly all actives have a fitted effect of over 65% in size. The following applies: HEK293 RXFP2 cAMP TR-FRET, 30 min; series mostly up to 115 µM. The method in brief:
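Concentration-response EC50s (Hill equation) come from a cAMP TR-FRET assay in HEK293 RXFP2 cells, compound for 30 min at 37C with PDE4 inhibitor.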
On the technique in general: qHTS replaces the single test concentration by a dilution series.
For `C=CCNC(=O)NC(=O)COC(=O)c1nc2nccc(C)n2n1`, the Potency was 34.6 µM (active).

As for `CC1CCN(S(=O)(=O)c2ccc3nc(N4CCN(c5ccccc5)CC4)ccc3c2)CC1`, the Potency was 15.4 µM (active). For the compound `COC(=O)[C@@H]1C[C@@]2(O)[C@H](O)[C@H](O)[C@H](O)C[C@H]2N1Cc1cc(F)ccc1F`, the Potency entry is “inactive”. For `Cn1c(=O)c2sccc2n2c(CCCC(=O)NCc3ccco3)nnc12`, the Potency is 34.6 µM (active). Take `CCN(CC)CCCN1C=C2C(=O)C(C)(OC(=O)C3CCCC3)C(=O)C=C2C=C1c1ccsc1` (configuration not stated): the Potency entry is “inactive”.

Regarding `CC(=O)Nc1c2c3c(cccc3n(C)c1=O)C(=O)c1ccccc1-2`, the Potency entry was “inactive”.

As for `CC(C)c1ccccc1NC(=O)c1ccccc1NC(=O)C1CCCCC1`, the Potency entry was “inactive”. The result for `COc1ccc(NC(=O)CCCc2nnc3n(C)c(=O)c4sccc4n23)cc1` reads 34.6 µM (active); that for `CC1(C)Cc2c(sc3c2c2ncnn2c2nnc(SCC(=O)NCc4ccco4)n32)CO1`, 7.76 µM (active).

On to `O=c1c2ccccc2cnn1Cc1n[nH]c(=S)n1-c1ccc(F)c(Cl)c1`, for which the Potency is 15.5 µM (active). Under `CCCN(CCC)S(=O)(=O)c1cc(CN2C(=O)c3cccnc3C2=O)ccc1OC` stands 24.5 µM (active).

`CN(C)c1ccc2nc3c(=O)[nH]c(=O)nc-3n(CC(O)C(O)C(O)CO)c2c1` (configuration not stated): the Potency result is “inactive”.

Turning to `NC(=S)c1cc2ccc(O)cc2oc1=O`, the Potency was 4.88 µM (active). Under `CC[N+](CC)(CCCCS(=O)(=O)[O-])CCNP1(=O)C=C(c2ccccc2)OC(c2ccccc2)=C1` stands 34.6 µM (active); under `O=C(O)c1ccc(N=C2NC(=O)C(CO)(CO)S2)cc1`, “inactive”. The result for `O=C(Nc1ccccc1C(=O)O)c1ccc(NC(=O)C2CC2)cc1` reads “inactive”; that for `O=C(Nc1ccccc1C(=O)NCc1ccccc1)c1ccco1`, “inactive”. As to `COc1ccc(CC(=O)N/N=C/c2cccnc2)cc1OC`, the Potency result is “inactive”. Under `COc1ccc(NC(=O)CSc2nc(-c3ccc(C)cc3)cc(C(F)(F)F)c2C#N)cc1` stands “inactive”; under `CCc1cc2cc3c(cc2nc1SCC(=O)Nc1nccs1)OCO3`, 21.8 µM (active). The result for `O=C(Nc1ccccc1C(=O)N1CCNCC1)c1ccco1` reads “inactive”. The result for `O=C(CCc1nnc2ccc(NCCCN3CCCC3=O)nn12)NCc1ccccc1Cl` reads “inactive”; that for `O=C(Nc1ccccc1C(=O)NC1CCCCC1)c1ccco1`, “inactive”.

`COc1ccc(C(=O)Nc2ccc(Cl)cc2C(=O)NCc2ccco2)cc1`: the Potency was 42.1 µM (active). For the compound `NC(=O)c1ccccc1NC(=O)CC12CC3CC(CC(C3)C1)C2`, the Potency entry was “inactive”.

Consider `CC(C)C(=O)Nc1ccc(Nc2ccccc2)cc1`, for which the Potency entry is “inactive”.

Consider `Cc1ccc(-c2ccc3nnc(SCC(=O)NCC4CCCO4)n3n2)cc1` (configuration not stated), for which the Potency result is “inactive”. In the case of `Cc1ccc(NC(=O)CCc2nnc3ccc(N4CCN(C)CC4)nn23)cc1F`, the Potency was 38.9 µM (active). `Cc1cc(Br)c2nc3c(c(C(=O)O)c2c1)CCCCC3`: the Potency was 1.94 µM (active). Under `CCOC(=O)CNC(=O)CSc1nc2c(C)cccc2cc1CC` stands 19.4 µM (active); under `Cc1ccc(-n2nnc3c(=O)n(CC(=O)NCC4CCCO4)cnc32)cc1` (configuration not stated), 30.9 µM (active); under `COC(=O)c1cc(CN2C(=O)c3ccccc3C2=O)c(O)c([N+](=O)[O-])c1`, 38.9 µM (active).
